Source: PubChem BioAssay
Rows were chosen to be rich in hits. Some 12% of all compounds tested hit in one or more screens of this group.
ROMK mod = human ROMK K+ channel modulation, primary screen | P48048 | Tet-inducible ROMK, thallium flux fluorescence; actives lie on both sides | B-score at 10 µM | 2% of 130,000 active;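 active = signal ratio slope over the read window, or its plate-corrected B-score, at least 3 SD from the plate mean, either direction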;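 also: B-score of the F/F0 ratio slope over 7 to 12 s after thallium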
KCC2 mod = modulates chloride dependent transport by human KCC2. KCC2 cells, thallium flux FluoZin-2 fluorescence. B-score of Tl+ flux slope (higher = more flux/activation; lower = inhibition) at 10 µM. 2.2% of 190,000 active. AID 1456;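 active = thallium flux slope and its plate-corrected score both differing from the plate sample mean at a set confidence after two filtering rounds, in either direction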;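 also: slope of fluorescence scaled to starting intensity during 10 to 20 s after thallium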
WT yeast gro inh = growth inhibition of WT yeast, mitochondrial fusion screen; inhibition, % at 10 µM; mitochondrial fusion phenotypic screen, WT strain; 2.1% of 190,000 active; AID 1362; in the data active = inhibition above about 58%; tested in S. cerevisiae
m-calpain inh = calpain II (pig) inhibition | purified calpain II, fluorogenic peptide substrate, 30 min | inhibition, % at 16 µM | 0.37% of 220,000 active | AID 1236;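 active = inhibition above about 50%, limit read from the data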
L major viab = Leishmania major promastigote growth inhibition; Leishmania major promastigotes, resazurin fluorescence viability; inhibition, % at 10 µM; 9% of 200,000 active; in the data active = inhibition above about 50%;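 also: promastigotes grown with compound for 44 hours at 28 °C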
Starred values were filed as active, the others as inactive; i = inactive; x = no result shown.

SMILES	ROMK mod	KCC2 mod	WT yeast gro inh	m-calpain inh	L major viab
CC(Cc1ccccc1)C(=O)NCc1ccccn1 (stereo not given)	0.0531	-0.0143	2.8	-6.6	-7.8
CCN(CCCNC(=O)CCc1nc(-c2ccc(C)cc2)no1)c1cccc(C)c1	x	-0.0161	64.0*	11.1	-2.2
Cc1[nH]c2ccc(-c3nnc(SCC(=O)NCc4ccco4)n3Cc3ccccc3)cc2c1C	-0.63	-0.362	-2.6	-37.4	97.3*
CC(C)Cc1nc2sc3c(c2c(=O)n1N)CC(C)(C)OC3	0	-0.134	x	5.3	x
CN(C)CC1CCCCC1C1(O)c2ccccc2CSc2sccc21 (stereo not given)	-2.81	0.804	0.1	-22.4	99.6*
CC(C)(C)C1CCc2onc(C(=O)Nc3cccc(O)c3)c2C1 (stereo not given)	0.975	0.539	25.1	-10.7	-3.0
COc1cccc(CNC2CCCc3ccccc32)c1OC (stereo not given)	-1.08	-0.562	-12.3	-29.4	17.4
O=S(=O)(NNc1nccc(C(F)(F)F)n1)c1cccc(Cl)c1Cl	x	0.021	x	-10.0	x
O=C(c1cccc(F)c1)N1CCN(c2cc(N3CCCCC3)c(F)cc2[N+](=O)[O-])CC1	x	x	60.7*	13.1	18.1
O=C(/C=C/c1cccc([N+](=O)[O-])c1)NC(=S)Nc1ccccc1C(=O)O	-1.83	-0.46	-3.6	-24.0	4.1
C=CCOc1cccc(C2c3c(oc4ccc(F)cc4c3=O)C(=O)N2CCCN2CCOCC2)c1 (stereo not given)	x	2	16.2	5.7	x
COc1cc(NC(=O)c2cccs2)c(OC)cc1NC(=O)CCn1nnc2ccccc21	x	1.24	-1.4	6.4	1.7
O=C(NC1CCCCCC1)c1ccc(CN2CCOCC2)cc1	x	0.385	12.2	-11.4	59.3*
O=C1CS/C(=N/N=C\c2ccn[nH]2)N1	0.322	-0.447	x	9.6	x
COc1cc2c(cc1NS(=O)(=O)N1CCCC1)oc1ccccc12	x	0.271	17.2	-55.7	99.6*
CCOc1ccc(N2C(=O)C(CC(=O)Nc3ccc(F)cc3)N(Cc3ccccn3)C2=S)cc1 (stereo not given)	0.0145	0.995	-6.9	-70.8	67.8*
COc1cc(CNCCCN2CCOCC2)ccc1OCC(=O)Nc1cccc(C(F)(F)F)c1	x	0.15	6.1	15.9	100.5*
COc1cccc(NC(=O)Nc2ccc(C(C)(C)C)cc2)c1	x	1	62.7*	25.1	1.3
CC(C)(O)C#Cc1ccc(CN2CCN(CCc3ccccc3)C(CCO)C2)s1 (stereo not given)	0.0778	1.42	5.9	19.7	80.0*
O=C(COC(=O)c1cccc(S(=O)(=O)N2CCc3ccccc32)c1)Nc1ncc(Cl)cc1Cl	0.694	0.233	12.0	-10.8	60.2*
COc1ccc(NS(=O)(=O)c2cc(OC)ccc2NC(=O)c2cc(C)oc2C)cc1	x	0.247	2.1	-37.9	3.7
Cc1c(NC(=O)/C(C#N)=C/c2ccc(-c3cc(Cl)ccc3Cl)o2)c(=O)n(-c2ccccc2)n1C	x	-0.478	2.1	-32.2	8.4
Cc1cc(C(=O)Nc2ncc(C)s2)c2ccccc2n1	0.0983	-0.0857	16.4	-3.2	-1.8
CCc1ccc(OCC(=O)NC2CC(C)(C)NC(C)(C)C2)cc1	0.127	-1.37	0.1	13.7	2.9
Cc1ccc([N+](=O)[O-])c(OCCCN2CCCCCC2)c1	-0.0102	0.365	9.3	-7.3	98.5*
SMILES	ROMK mod	KCC2 mod	WT yeast gro inh	m-calpain inh	L major viab
CCC(C)NC(=O)c1cn(CC)c2cc(N3CCN(C)CC3)c(F)cc2c1=O (stereo not given)	x	0.0488	x	1.4	x
CCOC(=O)C1CCN(c2ncnc3c2[nH]c2cccc(OC)c23)CC1	0.0372	x	16.7	i	73.1*
Cc1ccc(-c2cc3nc(-c4ccccc4)cc(N4CCC5(CC4)OCCO5)n3n2)cc1	0	1.83	54.5	-90.3	55.9*
Cc1cc(C)nc(SCc2nnc(SCC(=O)Nc3nc(-c4ccccc4)cs3)n2C)n1	-1.95	-1.77	-7.5	3.1	20.3
COc1ccc(S(=O)(=O)Nc2cc(C(=O)NCCCN3CCOCC3)ccc2N2CCOCC2)cc1	0.0151	0.712	-6.9	-17.7	1.3
COc1cccc(CN(C(=O)Cn2nnc(-c3ccccc3F)n2)C(C(=O)NC(C)(C)C)c2ccncc2)c1 (stereo not given)	-1.45	x	-5.9	-19.3	6.1
O=[N+]([O-])c1cc(S(=O)(=O)Nc2ccccc2)ccc1N1CCN(c2ccc(O)cc2)CC1	0.389	0.428	18.0	-8.0	79.5*
c1ccc2c(N3CCCCC3)nc(N3CCCCC3)nc2c1	-0.556	x	7.1	-9.2	68.4*
O=C1CN(CC(=O)NC(=O)NCc2ccccc2)CCN1	0.0563	-0.341	-17.9	-7.8	-7.6
O=c1[nH]c(NCCO)nc2c1C1(CCCCC1)Cc1ccccc1-2	-0.97	0.297	x	-484.3	8.0
Cc1nc2c(=O)[nH]c3ccccc3c2o1	-0.343	0.352	-7.6	-18.0	2.1
Cc1ccccc1N(CC(=O)N1CCOCC1)S(C)(=O)=O	-0.0524	0.391	9.5	-12.1	-5.8
O=Nc1c(O)n(Cc2cccc(Cl)c2)c2ccccc12	x	0.817	67.4*	25.7	-2.9
CN1CCN(CC(=O)N(Cc2c(C#N)c3ccccc3n2C)c2ccccc2)CC1	0.5	0.242	-13.6	0.2	100.1*
Cc1nn(Cc2cccc(C(=O)NN)c2)c(C)c1Cl	x	-0.871	x	20.3	x
CC(C)=CCCC(C)CN1CCC(N2CCC(C(=O)N3CCCC3)CC2)CC1 (stereo not given)	-0.507	0.102	6.4	1.7	73.4*
CCOCC(=O)Nc1cc(C(F)(F)F)ccc1Oc1cccc(Br)c1	-0.234	1.72	66.2*	39.0	8.9
O=C(NCCc1ccccc1)C(c1cccs1)N(C(=O)c1csnn1)C1CC1 (stereo not given)	x	x	13.2	-40.3	-1.9
O=C(NC(=S)Nc1ccc(C(=O)N2CCOCC2)cc1)c1ccc([N+](=O)[O-])cc1	0.0357	x	-14.4	12.1	-14.8
O=C(NNC1CC(=O)N(c2cccc(Cl)c2)C1=O)c1cccs1 (stereo not given)	0.543	0.242	0.2	-4.5	63.3*
COc1cc(C(=O)NCCCNc2nc3cc(C)c(C)cc3cc2C#N)cc(OC)c1OC	-0.0307	-0.788	8.4	-293.8	11.8
Cc1ccc(/C=C/C(=O)N2CCN(c3cccc(C(F)(F)F)c3)CC2)cc1	x	0	-3.2	12.1	-5.2
CC(=O)Nc1ccc(S(=O)(=O)NCC(=O)OCC(=O)NC23CC4CC(CC(C4)C2)C3)cc1	x	0.619	-12.9	19.4	51.1*
CCN(CC)CC(=O)Nc1cc(N(C)C)nc2ccccc12	x	x	x	-28.4	x
Cc1csc(NC(=O)CN2C(=O)c3ccccc3C2=O)c1C(N)=O	0.0252	-0.0822	x	9.7	x
SMILES	ROMK mod	KCC2 mod	WT yeast gro inh	m-calpain inh	L major viab
CCCNS(=O)(=O)c1ccc(Oc2ncc(C(F)(F)F)cc2Cl)cc1	x	x	4.3	5.8	6.9
O=C(COc1ncnc2c(Cl)cc(Cl)cc12)Nc1cc([N+](=O)[O-])ccc1Cl	0.364	0.69	2.8	-4.5	52.0*
O=C(CN1CCN(c2ccccc2O)CC1)NC(=O)NC1CCCC1	0.136	-0.882	8.6	13.5	4.8
Cc1[nH]c2ccccc2c1CN1CCC(CO)(Cc2ccccc2)CC1	-1.47	0.771	7.0	-38.6	4.1
CC1(C)CC2CC(C)(CN2C(=O)c2ccc([N+](=O)[O-])cc2[N+](=O)[O-])C1 (stereo not given)	-0.331	x	9.3	14.9	52.1*
COc1ccc(/C(N)=N/O)c(OC)c1	-0.24	0.828	0.1	12.3	-4.9
Brc1ccc(OCCOCCN2CCOCC2)cc1	x	x	9.9	-5.7	89.9*
